HCMV inh: human cytomegalovirus inhibition; activity change, negative = inhibition, % at 57.5 µM; 410,000 tested, 4.5% active; HFF cells, HCMV-luciferase reporter, 72 h; active compounds read low; in the data active = activity change below about -60%; inconclusive = no clear call, values can overlap the other calls; inactive = above about -39%
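Cell-based, HFFs, 1000 cells/well, 16 h 37C; cpds in DMSO + HCMV-luc, MOI 1 PFU/cell; 72 h 37C; OneGlo luminescence after 5 min RT; norm. to buffer vs Salinomycin 10uM.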
Vaccinia Venus: inhibitors of vaccinia virus (Venus reporter); Vaccinia virus Venus reporter expression, fluorescence; Potency, µM (highest dose often 36.5 µM), inactives show at the top dose activity change, negative = inhibition, hits mostly inhibitors; 330,000 tested, 0.46% active; AID 720580; calls by dose curve; tested in A549 cells; also: potency is read from the fitted curve at half-maximal effect; nearly all actives have a fitted effect of over 30% in size
MARV entry inh: blocks Marburg virus binding to or entry into cells. Marburg virus pseudotyped entry inhibition, cell reporter. 300,000 tested, 1.8% active. Potency, µM (highest dose often 37.8 µM), without a hit: at the highest dose activity change, negative = inhibition, usual class: inhibitors. AID 540276; calls by dose curve; tested in HEK293 cells; also: potency is read from the fitted curve at half-maximal effect
HCV inhibitor: blocks hepatitis C virus | Huh7.5.1 HCVcc-Cre infection, luciferase reporter, 44 h | Potency, µM (top dose mostly 41.8 µM), for the others: at the highest dose activity change, negative = inhibition, actives largely listed as inhibitors | 340,000 tested, 3.4% active | AID 651820; active = well fitted inhibition curve with a large enough effect; inconclusive = small, poorly fitted or top-dose-only effect, or another doubt; inactive = no such curve, though single readings can be large or run the other way; also: potency is read from the fitted curve at half-maximal effect
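Compounds are dispensed onto cells plated 4 h earlier at 1,000 per well, with HCVcc-Cre virus (about 0.5 moi) added next. Following 44 h of culture, luminescent signal is measured for 15 sec after 15 min with substrate at room temperature.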
VACV mCherry inh: inhibitors of vaccinia virus infection (mCherry reporter signal) | Potency, µM (highest dose often 36.5 µM), without a hit: top-dose activity change, negative = inhibition, actives largely listed as inhibitors | 310,000 tested, 0.63% active | Vaccinia virus mCherry reporter infection, fluorescence; calls by dose curve; tested in A549 cells; also: potency is read from the fitted curve at half-maximal effect; nearly all actives have a fitted effect of over 35% in size
LASV entry inh: Lassa virus entry inhibition | Potency, µM (titrated, usually from 37.9 µM), for the others: at the highest dose activity change, negative = inhibition, actives largely listed as inhibitors | 300,000 tested, 1.2% active | AID 540256 | Lassa virus pseudotype entry inhibition, cell reporter; calls by dose curve; tested in HEK293 cells; also: potency is read from the fitted curve at half-maximal effect; nearly all actives have a fitted effect of over 50% in size
The depositor's hits bear a star; [ ] = another dose, or the depositor's remark. A selection: hits, their analogues and other compounds. The true share with any hit is near 7.8%. % is scaled to controls: 0 for no effect and ±100 for the full control effect.

`COc1ccc(NC(=O)Cn2cnc3ccc(S(=O)(=O)N4CCC(C)CC4)cc3c2=O)cc1OC` gave HCMV inh -22.2, Vaccinia Venus -5.8%, MARV entry inh -26.8%[46.1 µM], VACV mCherry inh -2.1% and LASV entry inh -21.8%[46.1 µM].
COc1ccc(CCNC(=O)CCn2c(=O)c3ccccc3n(Cc3cc(C)ccc3C)c2=O)cc1OC was read as HCMV inh 3.0, Vaccinia Venus 5.1%, MARV entry inh -16.9%[46.1 µM], VACV mCherry inh 0.6% and LASV entry inh 9.9%[46.1 µM].
`COc1ccc(CNC(=S)N/N=C(/C)c2ccccc2)cc1` gave HCMV inh -1.8, Vaccinia Venus -17.1%, MARV entry inh inconclusive, HCV inhibitor 0.6%, VACV mCherry inh -8.9% and LASV entry inh 14.1µM*.
`Cc1cc(C(=O)COC(=O)c2cccc(NS(C)(=O)=O)c2)c(C)n1CC1CCCO1` (stereo not drawn) gave HCMV inh -27.0, Vaccinia Venus -4.4%, MARV entry inh 5.62µM*, HCV inhibitor inconclusive, VACV mCherry inh -12.4% and LASV entry inh 10µM*.
`CC(Oc1ccc(Br)cc1)C(=O)Nc1ccc(S(=O)(=O)N(C)C2CCN(C)CC2)cc1` (stereo not drawn) gave HCMV inh inconclusive, Vaccinia Venus inconclusive, MARV entry inh inconclusive, HCV inhibitor 6.31µM*, VACV mCherry inh -7.2% and LASV entry inh inconclusive.
Screening CC1=NNC(=O)/C1=C\c1cn(-c2ccccc2)nc1-c1cccs1 returned HCMV inh -100.1*, MARV entry inh -41.2%, HCV inhibitor inconclusive and LASV entry inh inconclusive.
Screening CCCN1C(=O)c2ccccc2NC1c1ccc(Cl)c(Cl)c1 (stereo not drawn) returned HCMV inh -14.3 and HCV inhibitor inconclusive.
Screening OC[C@H]1O[C@@H](n2cnc3cncnc32)[C@H](O)[C@@H]1O returned Vaccinia Venus inconclusive, MARV entry inh inconclusive, VACV mCherry inh 12.6µM* and LASV entry inh inconclusive.
For CCOC(=O)N[C@](Nc1sc2c(c1C(N)=O)CCCC2)(C(=O)OCC)C(F)(F)F the results were MARV entry inh -4.8%.
`O=C(N/N=C/c1ccccn1)c1ccccc1` gave HCMV inh 30.1, Vaccinia Venus 5.6%, MARV entry inh inconclusive, HCV inhibitor 8.0%, VACV mCherry inh inconclusive and LASV entry inh inconclusive.
Screening Cc1ccc(CNC(=O)CSc2ncc3c(n2)-c2ccc(Cl)cc2N(Cc2ccccc2)S3(=O)=O)cc1 returned HCMV inh 2.7, Vaccinia Venus 2.6%, VACV mCherry inh -16.0% and LASV entry inh inconclusive.
For C1NNCC12CNNC2 the results were Vaccinia Venus -4.3% and VACV mCherry inh -12.8%.
`Cc1ccc(NC(=O)CCCCCN2C(=O)[C@@H]3Cc4ccccc4CN3C2=O)c(Cl)c1` gave HCMV inh 30.0 and HCV inhibitor 12.6µM*.
CN(C)CC/C=C1/c2ccccc2Sc2ccc(Cl)cc21 was read as HCMV inh -24.2, Vaccinia Venus inconclusive, HCV inhibitor 14.1µM* and VACV mCherry inh -12.1%.
For COc1ccc(C(CNc2ccc(S(=O)(=O)N3CCN(C)CC3)cc2[N+](=O)[O-])N(C)C)cc1 (stereo not drawn) the results were HCMV inh -19.3, Vaccinia Venus -9.2%, MARV entry inh inconclusive, HCV inhibitor 10µM*, VACV mCherry inh -14.9% and LASV entry inh -2.1%.
Cn1ncc(Cl)c1C(=O)N1CCN(C23CC4CC(CC(C4)C2)C3)CC1 was read as HCMV inh -77.0*, Vaccinia Venus -17.2%, MARV entry inh 8.6%, HCV inhibitor 23.3%, VACV mCherry inh -4.1% and LASV entry inh inconclusive.
Screening Cc1ccc(-n2nc(C(=O)N(C)c3ccc(C)c(C)c3)c3c4ccccc4n(C)c3c2=O)cc1 returned HCMV inh -1.3, Vaccinia Venus -13.6%, MARV entry inh 0.8%[46.1 µM], VACV mCherry inh -7.5% and LASV entry inh inconclusive.
For Cc1cc(C(=O)CSc2nnc3ccccn23)c(C)n1-c1ccccc1 the results were HCMV inh -72.4*, Vaccinia Venus -9.1%, MARV entry inh 0.316µM*, HCV inhibitor 16.1%, VACV mCherry inh -22.4% and LASV entry inh 0.891µM*.
For Cc1csc(NC(=O)CSc2nc3ccccc3c(=O)[nH]2)n1 the results were HCMV inh 52.9, Vaccinia Venus -7.9%, MARV entry inh 4.61µM*, HCV inhibitor 29.2%, VACV mCherry inh -7.0% and LASV entry inh inconclusive.
CC(=O)N1CCc2c(sc(NC(=O)C3CC3)c2-c2nc3ccccc3s2)C1 was read as HCMV inh 12.2, Vaccinia Venus inconclusive, MARV entry inh -0.4%, HCV inhibitor 12.6µM* and VACV mCherry inh inconclusive.
Screening COC(=O)c1scc(C)c1NC(=O)Nc1ccccc1 returned HCMV inh -99.0*, Vaccinia Venus -4.2%, MARV entry inh -3.2%[46.1 µM], HCV inhibitor 19.0% and LASV entry inh 0.7%.
For c1ccc2c(CN3CCCCCC3)c[nH]c2c1 the results were HCMV inh -77.2*, MARV entry inh inconclusive, HCV inhibitor -28.6% and LASV entry inh -14.9%.
Cc1ccc(Cl)cc1N1CCN(C(=O)c2ccc(CS(=O)c3ccccc3)o2)CC1 (stereo not drawn) was read as HCMV inh -20.3, Vaccinia Venus -18.4%, VACV mCherry inh -11.5% and LASV entry inh inconclusive.
CCOc1cc(C=C(C(=O)OC)C(=O)OC)ccc1OCc1ccc([N+](=O)[O-])cc1 was read as HCMV inh 158.1, Vaccinia Venus 10µM*, MARV entry inh 2.82µM*, HCV inhibitor 7.94µM* and LASV entry inh 3.55µM*.
Cc1cc(C)c(NC(=O)CSC2=Nc3ccccc3C3=NC(CC(=O)NCc4cccs4)C(=O)N23)c(C)c1 (stereo not drawn) was read as HCMV inh -1.8, Vaccinia Venus -4.1%, MARV entry inh 20.3%[46.1 µM], VACV mCherry inh 7.2% and LASV entry inh 22.0%[46.1 µM].
`Cc1cn2c(=O)cc(COC(=O)c3cccc(NC(=O)c4ccccc4Cl)c3)nc2s1` gave HCMV inh inconclusive, Vaccinia Venus -17.7%, VACV mCherry inh -13.6% and LASV entry inh 6.5%[46.1 µM].
Screening Cc1sc(N)nc1-c1ccc2c(c1)OCCO2 returned HCMV inh 31.1 and HCV inhibitor 14.4%.
`Cc1cc(C(=O)Nc2nc(C)c(C(=O)N(C)C)s2)ccc1[N+](=O)[O-]` gave HCMV inh -36.3, Vaccinia Venus -3.9%, MARV entry inh inconclusive, HCV inhibitor 16.3%, VACV mCherry inh -16.5% and LASV entry inh 10µM*.
Screening CNC(=O)Nc1cccc(C(F)(F)F)c1 returned HCMV inh -20.8, MARV entry inh -0.3%, HCV inhibitor -0.4% and LASV entry inh 10.7%.
`COCCNc1nc2c(c(=O)n(C)c(=O)n2C)n1Cc1cccc(C)c1` gave HCMV inh -18.3, MARV entry inh inconclusive, HCV inhibitor 10µM* and LASV entry inh -28.8%.
Clc1ccc(CN2CCC(Cc3ccccc3)CC2)cc1 was read as HCMV inh 42.3, Vaccinia Venus inconclusive, MARV entry inh inconclusive, HCV inhibitor -3.9%, VACV mCherry inh -9.1% and LASV entry inh -3.9%.

Screens: PubChem, National Center for Advancing Translational Sciences (NCATS)
